The record followed here is the supplement of paper PMC6555819.

This assay has as its system VDR:RXRa (NR concentration 270 nM, RXRa partner concentration 90 nM). Nature of the assay: PBM binding z-score (relative to random genomic background probes); higher = stronger binding; sequences stand for … in GC…GCGATTGACAGCGTAGAATGAAGG
How it is done: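 Protein-binding microarray (Agilent 4x180K custom design, double-stranded 60-nt probes: 5' GC cap, 34-nt variable region, 24-nt constant primer region; full probe sequence given). Purified or IVT nuclear receptor:RXRα heterodimers (3:1 NR:RXRα, mostly 270:90 nM) or homodimers were incubated for 1 h in PBS with 2% milk and no ligand, then detected with Alexa488 antibodies. Fluorescence from o1-orientation probes (~5 replicates averaged) was converted to z-scores against 500 random hg19 background probes. Variable regions are seed direct-repeat (DR0–DR5) sites, all their single-nucleotide variants and half-site ablations.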
In the case of TCTTGTAGATCAATAGAAGTTAAGAAAGTGCGCT, the PBM binding z-score was determined as 0.744.

For the sequence TGAATGAGGTTAAATATCAGGGAACGTGGCGTCG, the PBM binding z-score came to 1.54.

As for CTATGTAGGTTACGGGGGTCATTCAGTTTGAAAG, the PBM binding z-score worked out at 7.72.

TACCCTAGGTCATGGGCCAGTATACCACGCGAAC: the PBM binding z-score amounted to 2.67.

For CGAACTAGGTCGCCAGGACAGTGAAGAGGTTGGA, the PBM binding z-score is -0.0336.

Regarding ATATGTAGGTTGGGGTCATTCAGAAAGTAGGGAA, the PBM binding z-score was 6.03.

GCTGCTAGGTCAACTGATGGTCACCTAAAGCTCG came in with a PBM binding z-score of 2.05.

For AGTCAAAGTTCATCTAGGTAACATAAGATATGCT, the PBM binding z-score amounted to 5.33.

CCGAGTAGGTTACTAGGGGGCATTCAGTGCGAAT: the PBM binding z-score turned out to be 5.13.

Turning to CGAACTAGGTCGTCCAGGACAGTGAATACATTGA, the PBM binding z-score was 1.65.

CCTTACGGGTAACGAGGTTATAGCACGACGAGCG came in with a PBM binding z-score of 1.38.

As to CCTTACGGGTCACGTGGTTATAGCACGACGAGCG, the PBM binding z-score was 3.94.

Take ACTCGGTGGACAAAGGTCAGAGCTACGCCAGTGA: the PBM binding z-score turned out to be 2.91.

As for ATATGTAGGTTAGCTGGGGTCATTCACACTAGGC, the PBM binding z-score was found to be 6.32.

TACCCTAGGTCATTGGGCCAGTATAGTACGCATC showed a PBM binding z-score of 2.73.

AGAATGAGGTTACCAAAGTTCAGGGAAACGCTTG registered a PBM binding z-score of 5.53.

On to AGTCAAAGTTCAGGACGACGTAACGTAAAGCACG, for which the PBM binding z-score was determined as 2.18.

Regarding CCTACTGGACCAAGGTCATTGATCAGTCAAAGCA, the PBM binding z-score was determined as 3.44.

In turn, CGTCCAAGGTCAAGGTCAATGAAAGAGACTCGAA registered a PBM binding z-score of 5.07.

The sequence CGAACTACGTCATCCAGGACAGTGAATACATTGA returned a PBM binding z-score of 0.17.

The sequence AGAATGAGGTTAAGTTCAGGGAAACAGAATACAT displayed a PBM binding z-score of 3.33.

With CGCACTAGGTCATCCAGGACAGTGAATACATTGA, the PBM binding z-score was determined as 4.38.

In turn, AGTCAAAGTTTATCTAGGTAACGTAAGATATGCT registered a PBM binding z-score of 0.584.

TAGCCTAGTTCATTCAGGGGCCAGTATAGAAAGC displayed a PBM binding z-score of 2.

As for TAGCCTAAGTCATGCGGGCCAGTATAGTGTCGGC, the PBM binding z-score is -0.392.

TTACCAAGGTCAAGGTCGTTGATCCCTCTGTAGA: the PBM binding z-score was 5.5.

Regarding TTGCCTAGGTCATTGGGCCAGTATAGTACGCATC, the PBM binding z-score was determined as 2.27.

In turn, AGCGAAAGGTCGAGGTGAGTATAGAGAAAGGGAA yielded a PBM binding z-score of 2.71.

Regarding ATCGAAAGGTCAAAGGTGAGTATACCCACCCGAA, the PBM binding z-score amounted to 6.2.

With CCTTACGGGTTACTCCAGGTTATAGCATCGGAGT, the PBM binding z-score amounted to 1.39.

The sequence TGTCAAAGGTCAAAGGTAACGTAAGTATCCACAC registered a PBM binding z-score of 6.2.

With CGTCTAAGGTCATAGGAGGTCAGTGAAGACAGAT, the PBM binding z-score was determined as 6.86.

For CCTACTGGGCCACTAAAGGTCATTGATTCAGTGA, the PBM binding z-score came to 4.05.

The sequence CGAACAAGGTCATCCAGGACAGTGAATACATTGA yielded a PBM binding z-score of 6.39.

Sequence CTCGAAAGGTCGTGCTCAGATGAGTATACCAAAC came in with a PBM binding z-score of 3.09.

As for AATACAGGGTCATCGTAGGTCAGAGTACGCACAG, the PBM binding z-score stood at 6.2.

The sequence AATACAGGGTCATCTTAGGCCAGAGTACGCACAG displayed a PBM binding z-score of 5.31.

TCTAGTTGGTCACGGAGGGCACACACGACGGGTA: the PBM binding z-score stood at 3.62.

For the sequence TAGCCTAGGTCATACAGGGGCCAGTATAGAAAGC, the PBM binding z-score was 2.6.

The sequence ACTCGGAGGACAAAGGTCAGGGCTACGCCAGTGA registered a PBM binding z-score of 3.43.
